# Reference: PubChem BioAssay
# Tested on: not listed separately
# Assay: probe aLAP1 signal on lysate-treated microarray – cell lysate, small-molecule microarray, COS7 lysate, primary screen (AID 1124);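 note: lysate comes from COS7 cells expressing LAP1 and is applied at 0.3 µg/mL; score merges spot fluorescence near 667 nm with signal-to-noise over triplicate slides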
# Details: probe aLAP1, fluorescence, higher = more signal
row,Compound,composite z-score
1,O=C(NCc1ccccc1)[C@@H]1c2ccccc2C(=O)N(C2Cc3ccccc3C2)[C@H]1c1ccc(CO)cc1,0.0541
2,COC(=O)c1c2oc(c1C(=O)OC)C(=O)NC1(CCCCC1)c1cn(nn1)C[C@H](Cc1ccccc1)NC(=O)N[C@H](CO)CC2,-0.0871
3,CCCCCCc1nc(-c2ccc(-c3ccc(Cl)c(Cl)c3)o2)cc2c1[Si](C(C)C)(C(C)C)O[C@H]2c1ccccc1,-0.418
4,COCCOC(=O)N1C(=O)[C@@]2(c3cc(C#CC4(O)CCCCCC4)ccc31)[C@H](C(=O)Nc1nc3ccccc3s1)[C@H]1C(=O)O[C@H](c3ccccc3)[C@H](c3ccccc3)N1[C@@H]2c1ccc(OCCO)cc1,0.324
5,COC(=O)[C@@]1(Cc2ccc(OC)cc2)[C@H]2c3cc(C(=O)N4CCCC4)n(CCCNc4ncc(C(F)(F)F)cc4Cl)c3C[C@H]2CN1C(=O)c1ccccc1,0.213
6,COC(=O)[C@@]1(Cc2ccc(OC)cc2)[C@H]2c3cc(C(=O)N4CCCC4)n(CCc4ccc(O)c(O)c4)c3C[C@H]2CN1C(=O)c1ccccc1,0.932
7,Cc1c(NC(=O)/C(C#N)=C/c2cccc([N+](=O)[O-])c2)c(=O)n(-c2ccccc2)n1C,0.861
8,C[N+](C)(C)CCCC[C@@H]1NC(=O)[C@@H]2C[C@H](C(=O)NCCCCCCNC(=O)CS)[C@H](c3ccc(O)cc3)N2C1=O,0.596
9,COC(=O)[C@@]1(Cc2ccccc2)[C@H]2c3cc(C(=O)N4CCCC4)n(Cc4ccc(O)c(OC)c4)c3C[C@H]2CN1C(=O)c1ccccc1,0.0364
10,O=C1O[C@@H](c2ccccc2)[C@@H](c2ccccc2)N2[C@@H](c3ccccc3OCCO)[C@]3(C(=O)Nc4ccccc43)[C@@H](C(=O)O)[C@H]12,0.369
11,CCCNC(=O)[C@@H]1c2ccccc2C(=O)N(Cc2ccccc2OC)[C@H]1c1ccc(CO)cc1,0.614
12,CC[C@@H]1C=C(C(=O)O)[C@H](c2ccc(C)cc2)N1S(=O)(=O)c1ccc(C)cc1,0.0014
13,O=C1O[C@H](c2ccccc2)[C@H](c2ccccc2)N2[C@H]1[C@@H](C(=O)NC[C@H](O)c1ccccc1)[C@]1(C(=O)Nc3ccccc31)[C@H]2c1ccc(O)cc1,0.463
14,Cc1ccc(S[C@]2(C(=O)NCC(C)C)CC(=O)N(Cc3cc(C(F)(F)F)cc(C(F)(F)F)c3)[C@@H]2c2ccc(CO)cc2)cc1,1.56
15,COCCOC(=O)N1C(=O)[C@@]2(c3cc(C#CC4=CCCCC4)ccc31)[C@H](c1ccc(OCCO)cc1)N1[C@H](c3ccccc3)[C@H](c3ccccc3)OC(=O)[C@H]1[C@@H]2C(=O)N1CCc2cc(OC)c(OC)cc2C1,0.868
16,COc1ccccc1CN1C(=O)c2ccccc2[C@@H](C(=O)NCc2ccccc2)[C@@H]1c1ccc(CO)cc1,1.54
17,COCCOC(=O)N1C(=O)[C@@]2(c3ccccc31)[C@H](C(N)=O)[C@H]1C(=O)O[C@H](c3ccccc3)[C@H](c3ccccc3)N1[C@@H]2c1ccc(O)cc1,0.325
18,C=C(/C(=C/C[C@H](OC(C)=O)c1ccc(OCCO)cc1)c1cc(C(=O)OC)ccc1OC)C(C)C,-0.144
19,COCCCNC(=O)[C@@]1(Sc2ccc(C)cc2)CC(=O)N(Cc2ccccc2Cl)[C@@H]1c1ccc(CO)cc1,0.203
20,O=C(O)[C@H](Cc1ccccc1)n1cc(-c2ccccc2)nn1,0.277
21,CC(C)[Si](C#CCCCC#N)(Oc1ccccc1Br)C(C)C,0.0245
22,C=CC1c2cc(O)c(OC)cc2CCN1Cc1cccc(OC(F)(F)F)c1 (centres undefined),0.754
23,O=C1OCCC=C[C@H]2OC34C=CCN(Cn5nnc6ccccc65)C(=O)[C@H]3N(CCO)C(=O)[C@@H]4C12 (some centres undefined),-0.38
24,CC(C)[Si](C#C[Si](C(C)C)(C(C)C)C(C)C)(O[C@H](C)c1cn(Cc2ccccc2)nn1)C(C)C,0.177

# Tested on: Sam68 (KHDRBS1)
# Assay: compounds binding KHDRBS1 protein – biochemical, small-molecule microarray, 635 nm fluorescence, primary screen (AID 1125);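 note: score merges 667 nm channel intensity with signal to noise over triplicate slides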
# Details: higher = more signal
row,Compound,composite z-score
1,COC(=O)C[C@H]1O[C@@H](CCc2ccccc2)[C@@H](C)[C@@H]1[Si](C)(C)c1ccc(OC)cc1,-1.1
2,CC(=CC1CCCCC1)[C@@H](NC(=O)c1cccnc1)c1ccc(-c2ccccc2)cc1,-0.649
3,[N-]=[N+]=Nc1ccccc1C[C@]1(C(=O)NCC(O)CO)N=C(c2ccc(OCCCO)cc2)O[C@H]1c1ccccc1 (some centres undefined),1.09
4,COCC(=C=CC[C@H](O)c1cccc(OCCO)c1)CCO,0.431
5,COC(=O)[C@H](Cc1ccccc1)N[C@H](/C=C/C1CC1)[C@@H](O)Cc1ccccc1,-0.56
6,C=CCOC(=O)[C@H]1[C@@H]2C(=O)O[C@@H](c3ccccc3)[C@@H](c3ccccc3)N2[C@@H](c2ccc(OCCOC(=O)[C@@H]3C[C@@H]4C(=O)N5CCC[C@H]5C(=O)N4[C@@H]3c3cccc(OCCO)c3)cc2)[C@]12C(=O)Nc1ccc(I)cc12,1.29
7,COCC(=C=CC[C@@H](O)c1ccc(OCCO)cc1)C[C@@H](O)c1ccccn1,0.472
8,COc1ccc([Si](C)(C)[C@@H]2[C@@H](CCO)O[C@]3(C(=O)N(Cc4cccc(N5CCOC5=O)c4)c4ccccc43)[C@H]2C)cc1,1.15
9,[N-]=[N+]=Nc1ccccc1[C@H]1OC(c2ccc(OCCCO)cc2)=N[C@@]1(Cc1ccccc1)C(=O)N1CCOCC1,1.29
10,CN1C(=O)C2C=CC(C(O)C=Cc3ccc([N+](=O)[O-])cc3)N(Nc3ccccc3)C2C1=O (centres undefined),1.3
11,C#CCOc1ccc(C[C@@H](C(=O)OC)N(CC#C)[C@@H](/C=C/C2CC2)[C@H](O)Cc2ccccc2)cc1,-0.51
12,O=C(NCc1ccccc1)[C@@H]1c2ccccc2C(=O)N(C2Cc3ccccc3C2)[C@H]1c1ccc(CO)cc1,0.958
13,COC(=O)c1c2oc(c1C(=O)OC)C(=O)NC1(CCCCC1)c1cn(nn1)C[C@H](Cc1ccccc1)NC(=O)N[C@H](CO)CC2,0.789
14,CCCCCCc1nc(-c2ccc(-c3ccc(Cl)c(Cl)c3)o2)cc2c1[Si](C(C)C)(C(C)C)O[C@H]2c1ccccc1,-0.472
15,COCCOC(=O)N1C(=O)[C@@]2(c3cc(C#CC4(O)CCCCCC4)ccc31)[C@H](C(=O)Nc1nc3ccccc3s1)[C@H]1C(=O)O[C@H](c3ccccc3)[C@H](c3ccccc3)N1[C@@H]2c1ccc(OCCO)cc1,1.3
16,COC(=O)[C@@]1(Cc2ccc(OC)cc2)[C@H]2c3cc(C(=O)N4CCCC4)n(CCCNc4ncc(C(F)(F)F)cc4Cl)c3C[C@H]2CN1C(=O)c1ccccc1,0.313
17,COC(=O)[C@@]1(Cc2ccc(OC)cc2)[C@H]2c3cc(C(=O)N4CCCC4)n(CCc4ccc(O)c(O)c4)c3C[C@H]2CN1C(=O)c1ccccc1,-0.0777
18,Cc1c(NC(=O)/C(C#N)=C/c2cccc([N+](=O)[O-])c2)c(=O)n(-c2ccccc2)n1C,0.928

row,Compound,composite z-score
1,C[N+](C)(C)CCCC[C@@H]1NC(=O)[C@@H]2C[C@H](C(=O)NCCCCCCNC(=O)CS)[C@H](c3ccc(O)cc3)N2C1=O,-0.731
2,COC(=O)[C@@]1(Cc2ccccc2)[C@H]2c3cc(C(=O)N4CCCC4)n(Cc4ccc(O)c(OC)c4)c3C[C@H]2CN1C(=O)c1ccccc1,0.008
3,O=C1O[C@@H](c2ccccc2)[C@@H](c2ccccc2)N2[C@@H](c3ccccc3OCCO)[C@]3(C(=O)Nc4ccccc43)[C@@H](C(=O)O)[C@H]12,1.12
4,CCCNC(=O)[C@@H]1c2ccccc2C(=O)N(Cc2ccccc2OC)[C@H]1c1ccc(CO)cc1,1.1
5,CC[C@@H]1C=C(C(=O)O)[C@H](c2ccc(C)cc2)N1S(=O)(=O)c1ccc(C)cc1,1.19
6,O=C1O[C@H](c2ccccc2)[C@H](c2ccccc2)N2[C@H]1[C@@H](C(=O)NC[C@H](O)c1ccccc1)[C@]1(C(=O)Nc3ccccc31)[C@H]2c1ccc(O)cc1,0.959
7,Cc1ccc(S[C@]2(C(=O)NCC(C)C)CC(=O)N(Cc3cc(C(F)(F)F)cc(C(F)(F)F)c3)[C@@H]2c2ccc(CO)cc2)cc1,-0.309
8,COCCOC(=O)N1C(=O)[C@@]2(c3cc(C#CC4=CCCCC4)ccc31)[C@H](c1ccc(OCCO)cc1)N1[C@H](c3ccccc3)[C@H](c3ccccc3)OC(=O)[C@H]1[C@@H]2C(=O)N1CCc2cc(OC)c(OC)cc2C1,1.31
9,COc1ccccc1CN1C(=O)c2ccccc2[C@@H](C(=O)NCc2ccccc2)[C@@H]1c1ccc(CO)cc1,1.09
10,COCCOC(=O)N1C(=O)[C@@]2(c3ccccc31)[C@H](C(N)=O)[C@H]1C(=O)O[C@H](c3ccccc3)[C@H](c3ccccc3)N1[C@@H]2c1ccc(O)cc1,0.371
11,C=C(/C(=C/C[C@H](OC(C)=O)c1ccc(OCCO)cc1)c1cc(C(=O)OC)ccc1OC)C(C)C,1.31
12,COCCCNC(=O)[C@@]1(Sc2ccc(C)cc2)CC(=O)N(Cc2ccccc2Cl)[C@@H]1c1ccc(CO)cc1,1.1
13,O=C(O)[C@H](Cc1ccccc1)n1cc(-c2ccccc2)nn1,0.187
14,CC(C)[Si](C#CCCCC#N)(Oc1ccccc1Br)C(C)C,0.993
15,C=CC1c2cc(O)c(OC)cc2CCN1Cc1cccc(OC(F)(F)F)c1 (centres undefined),0.909
16,O=C1OCCC=C[C@H]2OC34C=CCN(Cn5nnc6ccccc65)C(=O)[C@H]3N(CCO)C(=O)[C@@H]4C12 (some centres undefined),-0.75
17,CC(C)[Si](C#C[Si](C(C)C)(C(C)C)C(C)C)(O[C@H](C)c1cn(Cc2ccccc2)nn1)C(C)C,1.03
